According to PubChem BioAssay (NCI):
This is part of a sample that, as a whole, favours compounds with a hit. Of some 79,000 tested, about 15% had one in any assay. Unmarked numbers belong to inactive results. Calls of active or inactive are those of the source. Rule as the data show it: active = growth inhibition above about 70%; inactive = the rest.

Key:
[1] = NCI Yeast Anticancer Drug Screen. Data for the rad50 strain (AID 155);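 also: 0% = growth of vehicle-only cultures of the same strain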; settings: S. cerevisiae rad50 strain growth inhibition; at 50.0 µM; active compounds read high
Method in brief: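 Genetically altered yeast (DNA repair pathway); compound treatment; growth inhibition vs vehicle ctrl.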

[2] = NCI Yeast Anticancer Drug Screen. Data for the mec2-1 strain (AID 157); settings: S. cerevisiae mec2-1 strain, at 50.0 µM, active compounds read high
Method in brief: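 Yeast mec2-1 mutant treated with compound. Readout: growth inhibition vs vehicle controls.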

[3] = NCI Yeast Anticancer Drug Screen. Data for the sgs1 mgt1 strain (AID 161);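 also: 0% = growth of cultures given vehicle only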; settings: S. cerevisiae sgs1 mgt1 strain, at 50.0 µM, active compounds read high
Method in brief: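 Test agents were incubated with a DNA-repair-mutant yeast strain. Growth was then read and compared against vehicle-treated controls.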

[4] = NCI Yeast Anticancer Drug Screen. Data for the cln2 rad14 strain (AID 165);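 also: 0% = growth equal to vehicle treated cultures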; settings: S. cerevisiae cln2 rad14 strain, at 50.0 µM, active compounds read high
Method in brief: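 cln2 rad14 yeast strain; compound exposure; growth inhibition read vs vehicle controls.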

[5] = NCI Yeast Anticancer Drug Screen. Data for the bub3 strain (AID 167); settings: S. cerevisiae bub3 mutant strain, at 50.0 µM, active compounds read high
Method in brief: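 Yeast carrying a defined mutation is treated with each compound, and growth is compared with that of vehicle-exposed cells to give inhibition.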

[6] = NCI Yeast Anticancer Drug Screen. Data for the mlh1 rad18 strain (AID 175); settings: S. cerevisiae mlh1 rad18 strain growth inhibition; at 50.0 µM; active compounds read high
Method in brief: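 Yeast w/ defined DNA-repair lesions; compound exposure; growth vs vehicle controls → % inhibition.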

Structure (SMILES) | growth inhibition [1] | growth inhibition [2] | growth inhibition [3] | growth inhibition [4] | growth inhibition [5] | growth inhibition [6]
CC(C)c1ccc(C(C)C)c(Cl)c1 | 43.7% | 13.9% | 16.4% | 7.95% | -12.6% | 12.5%
ClC(=Nc1ccccc1)c1cc(Cl)ccn1 | 18.1% | -1.8% | 8.3% | -12.4% | 50% | 8.15%
CC(=O)NC1=C(Sc2ccc(Cl)cc2)C(=O)c2ccccc2C1=O | 56.2% | 15.8% | 18.3% | -56.4% | 19.9% | 33.2%
Oc1cc(O)c2c(-c3c(O)c(-c4ccc(O)c(O)c4)[o+]c4cc(O)cc(O)c34)c(O)c(-c3ccc(O)c(O)c3)[o+]c2c1 | 44.4% | 4.85% | 9.6% | 11.1% | 22.7% | 21.8%
Cc1nc2ccccn2c1N=Nc1ccc(C(=O)NN)cc1 | 7.3% | -15.1% | 0.1% | 10.8% | -10.8% | -18.4%
O=C(/C(=C/c1ccc(Cl)cc1)c1ccccc1)c1ccccc1 | 9.2% | -28.4% | 6.45% | 13.9% | -21.1% | -2.75%
Cc1nnc2n1N=C(c1ccc(-c3ccc([N+](=O)[O-])cc3)o1)CS2 | 10.7% | 3.1% | -1.75% | 12.1% | -25.8% | 10.8%
C1=CC(c2ccccc2)C(c2ccccc2)C(c2ccccc2)=C1 (centres undefined) | -16.6% | 2.05% | 8.8% | -13.2% | -4.95% | -22.6%
CC(C)=CCC/C(C)=C\COC=O | 23% | 12.4% | 18.9% | 6.45% | 13.8% | 50.9%
O=C(/C=C/c1ccccc1)c1ccc(Oc2ccccc2)cc1 | -13.2% | -12.8% | -12.9% | -39.5% | 7.5% | -14.8%
CCCCCCCCCCCCSCCSCCC | -19.1% | -10.7% | 1% | -14.6% | -7.35% | 4.5%
S=C(NCc1ccco1)Nc1ccccc1Cl | 5.5% | -4.1% | 16.2% | 4.5% | 4.4% | 1.2%
CCOC(=O)c1cc2c(cn1)[nH]c1cccc(N)c12 | -10.3% | -39.5% | 7.05% | 5.85% | -3.5% | -9.55%
O=C(O)/C=C/C(=O)N1Cc2cc3ccccc3nc2C1 | -5.75% | -31.1% | -45.8% | -28.1% | -56.2% | -13.7%
CC1c2[nH]c3ccccc3c2CC1C(=O)O (centres undefined) | 10.3% | 12.6% | 5.25% | -13.2% | -9.8% | -5.35%
CCOc1ccc(NC(=O)/C=C/c2ccco2)cc1 | -12% | -8.75% | 13.9% | 22% | 5.3% | 3%
CC(=O)OCC1OC(Sc2nc3ncnc(N)c3[nH]2)C(OC(C)=O)C(OC(C)=O)C1OC(C)=O (centres undefined) | -0.55% | -1.3% | -18.9% | -3.5% | 4.5% | -3.4%
COC(=O)/C(=N/O)C(C(=O)C=C(C)C)C(=O)C(=O)Nc1nc2ccc([N+](=O)[O-])cc2s1 (centres undefined) | 18% | -4.55% | 10% | -58.8% | 5.95% | 6.25%
C[n+]1cc(I)cc2ccccc21 | 3.85% | -3.45% | -9.55% | -0.2% | 4.05% | 5.05%
CC(c1ccccc1)C(C)(C#N)c1ccccc1 (centres undefined) | 2.8% | 23.1% | 15.8% | 33.5% | 10.5% | 40.4%
COc1ccc(OCC(=O)N2CCCCC2)cc1 | -2.95% | -11.6% | 0% | -40.2% | 13.2% | -1.65%

Structure (SMILES) | growth inhibition [1] | growth inhibition [2] | growth inhibition [3] | growth inhibition [4] | growth inhibition [5] | growth inhibition [6]
CC(=O)Nc1ccc(OCCCc2ccccc2)c([N+](=O)[O-])c1 | -7.2% | 43.6% | 23.5% | -20.7% | 20.4% | -2.65%
CCn1c(=O)c(C#N)c2n(CC)c3ccccc3n2c1=O | 39.5% | 13.8% | 19.4% | 10.2% | 20.9% | 30%
Cc1cccc(C=NC23CC4CC(CC(C4)C2)C3)c1 | -30.4% | -40.5% | -40.5% | -30.7% | -44.9% | -43.3%
CCc1cccc(C)c1NC(=O)C(=O)Cc1nc2ccccc2s1 | 0.75% | -7.6% | -9.8% | -2.15% | -58% | -6.15%
CC1(C)OCC2(CO1)CSCCCSCC1(COC(C)(C)OC1)CSCCCSC2 | -5.65% | -12.9% | -8.75% | -11.8% | -25.5% | -3.8%
CNC(=O)OCC1=CC(=O)C=C(OC)C1=O | 7.3% | -14.9% | 18.4% | 14.4% | 2.45% | 9%
COC(=O)c1ccc(-c2nc(C#N)c(N)o2)cc1 | 5.9% | 19.1% | -11.1% | -1.45% | -14.8% | -43%
O=C(O)/C=C\c1cc2c(cc1[N+](=O)[O-])OCO2 | 0.4% | -5.3% | -4.2% | -12.2% | 14.6% | -2.5%
COC(=O)C1(C(=O)OC)C/C(C)=C(/C)SCCCS1 | -12.7% | -5.6% | -14.8% | 19.9% | -23.1% | -26.4%
Nc1nc(-c2ccncc2)cc(-c2cc(-c3ccncc3)nc(N)n2)n1 | -7.7% | -0.25% | -8.65% | -21.9% | -12.3% | 10.3%
CCCCCCCCCCCCCCCCCC[N+]1(C)CCOCC1 | 99.2% (active) | 99.5% (active) | 99.1% (active) | 98.7% (active) | 99.2% (active) | 99.5% (active)
O=S(=O)(SC1=NCCN1)c1ccc2ccccc2c1 | -2.75% | -5.15% | -15.1% | 6.65% | -3% | -41.5%
O=C(O)c1cc(C(=O)O)cc(N2C(=O)c3ccccc3C2=O)c1 | 1.45% | -30.4% | -22.4% | 39.3% | -6.1% | 0.5%
CCC1C[N+]2(C)CCc3cc(OC)c(OC)cc3C2CC1=O (centres undefined) | -10.2% | 1.25% | 12.8% | 19.9% | 1.35% | 7%
O=C1CC(=O)N(CCc2ccccc2)S(=O)(=O)N1CCc1ccccc1 | -8.9% | -21.4% | -14.2% | 30.4% | -15.2% | -32.8%
O=S(=O)(O)c1cc(N=Nc2cc(S(=O)(=O)O)c3cccnc3c2O)ccc1/C=C/c1ccc(N=Nc2cc(S(=O)(=O)O)c3cccnc3c2O)cc1S(=O)(=O)O.[Cu+2].[Na+] | 18.5% | 18.2% | 34.6% | 25% | -11.2% | 9.25%
CCOC(=O)c1sc(SSc2nc(C)c(C(=O)OCC)s2)nc1C | -4.4% | -4.7% | 2.7% | 12.9% | 4.75% | 10.1%
CCCCCCCCCC[n+]1cccc(C(N)=O)c1 | 3.7% | -17.2% | 13.8% | 3.75% | -1.05% | 28.9%
Ic1cc2c(cc1CNCc1ccccc1)OCO2 | 11.7% | -19.6% | 26.7% | – | 2.6% | 7.2%
C/C=C1/CN2CCc3c([nH]c4ccccc34)C2CC1C(Cc1c[n+]2c(c3[nH]c4ccccc4c13)CC1C(C(=O)OC)=COC(C)C1C2)C(=O)OC (centres undefined) | 13.4% | -25.6% | -21.4% | – | -22.2% | -12.3%
